A word on the inhibition: it is the relative decrease from the control value, in per cent.

Among all 96,000 compounds or so, about 19,000 (20%) were called active. These entries were drawn from the full list. Unmarked numbers belong to inactive results.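 Rule for the calls: active = blocking of liver enzyme CYP2C9 beyond about 50% at 5 µM (limit read from the data); inactive = the rest.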

This passage reports inhibition results from PubChem BioAssay AID777 (Sanford-Burnham Center for Chemical Genomics, 2007).

In this assay the target is Cytochrome P450 2C9 (Homo sapiens) (UniProt P11712). Description: blockers of cytochrome P450 2C9 activity – biochemical, luminescence, ADME assay, primary screen (AID 777). Particulars: CYP2C9 Supersomes, luciferin-H conversion, at 5 µM, hits give high values.
Sequence of Cytochrome P450 2C9 (Homo sapiens) (P11712 whole entry, looked up): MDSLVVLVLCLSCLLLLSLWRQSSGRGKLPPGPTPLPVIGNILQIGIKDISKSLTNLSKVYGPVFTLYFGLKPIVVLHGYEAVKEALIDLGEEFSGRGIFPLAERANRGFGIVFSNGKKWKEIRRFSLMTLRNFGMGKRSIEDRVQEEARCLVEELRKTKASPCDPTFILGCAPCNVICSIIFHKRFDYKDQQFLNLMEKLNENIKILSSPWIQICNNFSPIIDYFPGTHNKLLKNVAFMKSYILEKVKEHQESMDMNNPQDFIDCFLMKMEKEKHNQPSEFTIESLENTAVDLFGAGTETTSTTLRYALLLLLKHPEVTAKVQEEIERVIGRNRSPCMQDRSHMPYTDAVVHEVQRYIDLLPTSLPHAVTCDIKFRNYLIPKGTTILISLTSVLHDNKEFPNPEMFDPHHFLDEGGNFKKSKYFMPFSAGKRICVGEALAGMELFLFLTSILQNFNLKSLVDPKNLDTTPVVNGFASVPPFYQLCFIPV
Regarding `COC(=O)CSc1snnc1-c1ccc(Cl)c(Cl)c1`, the inhibition was 6.6%.

Turning to `O=S(N1CCCCCC1)C12CC3CC(CC(C3)C1)C2` (stereo not drawn), the inhibition was 9.9%.

`CCC(C)N1C(=O)S/C(=C/c2ccc(Sc3nc4ccccc4[nH]3)o2)C1=O` (stereo not drawn): the inhibition was 60% (active).

`COC(=O)c1ccccc1NC(=O)c1cncc(Br)c1`: the inhibition was -3.1%.

With `O=C1CCCc2c1[nH]c1ccc(Br)cc21`, the inhibition is 19.2%.

In the case of `CCCc1nc2ccccc2c(=O)n1NC(=O)c1c(O)c2ccccc2[nH]c1=O`, the inhibition is 60.6% (active).

With `O=C(NCCCN1CCCCC1)c1ccc2c(c1)NC(=O)C(N1CCOCC1)S2` (stereo not drawn), the inhibition was -7.1%.

With `CC(C)CNC(=O)COC(=O)/C=C/c1ccccc1[N+](=O)[O-]`, the inhibition is -41.6%.

As for `N#Cc1cccc(NC(=O)CCC2CCCC2)c1`, the inhibition was 56.8% (active).

Regarding `COc1ccc(CN2CC(C(=O)NCCN3CCN(c4ccccc4F)CC3)CC2=O)cc1` (stereo not drawn), the inhibition was -10.3%.

As for `COc1nc(NCc2ccc(Cl)cc2)nc(OC)n1`, the inhibition was 9.7%.

For `Cn1cc(S(=O)(=O)N2CCC(Cc3ccccc3)CC2)c(=O)n(C)c1=O`, the inhibition is 23.7%.

As for `Cc1nc(C)c(C(=O)Nc2cccc(C)c2C)o1`, the inhibition is 1.2%.

`O=C(Nc1nc2ccc(S(=O)(=O)N3CCCC3)cc2s1)C1CCCO1` (stereo not drawn): the inhibition is 46.1%.

Regarding `CCOC(=O)c1nc(C)n(-c2ccc(Cl)cc2Cl)n1`, the inhibition is -0.6%.

Turning to `Cc1ccc2c(c1)C(O)(CC(=O)c1cccnc1)C(=O)N2` (stereo not drawn), the inhibition is 8.4%.

With `COc1ccc(C(=O)N2CCC(C(=O)Nc3cccc(C)c3)CC2)cc1OC`, the inhibition was 8.3%.

With `CCOC(=O)N1CCN(C(=O)c2ccc(S(=O)(=O)c3ccc(C)cc3)c(NC(C)=O)c2)CC1`, the inhibition is -6.9%.

With `Cc1cc(C)n(-c2nc(SCC(=O)N3CCCC3)c3c4c(sc3n2)CCCC4)n1`, the inhibition was 78.8% (active).

Consider `O=C(O)C1CC=C(Cl)CC1C(=O)NCc1ccccc1` (stereo not drawn), for which the inhibition is 13.8%.

Take `N#Cc1c(/N=C/N2CCCC2)oc(-c2ccccc2)c1-c1ccccc1`: the inhibition was 79.9% (active).

For the compound `Cc1cc(C)c2nc(SCCC#N)nc(C)c2c1`, the inhibition is -19.9%.

As to `CCN(CC)CCNC(=O)CCCCCn1c(=O)[nH]c2cc(C(=O)OC)ccc2c1=O`, the inhibition is 2.6%.

With `Cc1cc(NC(=O)CCC2COc3ccccc3O2)no1` (stereo not drawn), the inhibition is 7.1%.

For `CN(C)CCNC(=O)C(C(=O)c1ccccc1)n1ccccc1=O` (stereo not drawn), the inhibition was -3.6%.

Turning to `O=C(Nc1nnc(CCc2ccccc2)s1)C1CCCO1` (stereo not drawn), the inhibition is 16.3%.

`Cc1oc(-c2ccccc2F)nc1CS(=O)(=O)CC(=O)NCCCN(C)C1CCCCC1`: the inhibition was -10.6%.

Take `CC(=O)Nn1cc2c(=O)n(C)c(=O)n(C)c2c1`: the inhibition was -1.4%.

`CC(C)NC(=O)CSc1nnc(COc2ccccc2Cl)o1`: the inhibition is -39.2%.

For `O=C(COC(=O)CCC(=O)c1cccs1)NCc1ccco1`, the inhibition was 2.9%.

Turning to `CCn1c(/C=C/c2ccc([N+](=O)[O-])o2)nc2ccccc2c1=O`, the inhibition is -18%.

On to `COc1ccc(OCCCC(=O)Oc2ccc(OC)cc2)cc1`, for which the inhibition was 11.2%.

For `Cc1cccc(C(=O)Nc2nnc(Cc3c[nH]c4ccccc34)s2)c1`, the inhibition is -4.3%.

As to `Cc1ccc2c(c1)-c1c(ssc1=S)C(C)(C)N2C(=O)CN1C(=O)c2ccccc2C1=O`, the inhibition was 80.6% (active).

Regarding `CC(C)c1nc2oc3c(N4CCN(C)CC4)ncnc3c2c2c1CCC2`, the inhibition is 24%.

As for `CC1(C)CN=C(N2CCN(c3ncnc4sc5c(c34)CCCC5)CC2)S1`, the inhibition was 39.4%.

Consider `CCOC(=O)N1CC=C2C(C#N)=C(N)C(C#N)(C#N)[C@H](c3cccs3)[C@H]2C1`, for which the inhibition was 11.7%.

On to `CSC1=N/C(=C\C=C\c2cccs2)C(=O)S1`, for which the inhibition was -10.5%.

For the compound `COc1ccccc1CNC(=O)c1ccc(SC)cc1OC`, the inhibition was -50.7%.

As to `O=c1cc(-c2ccccc2)nc(N2CCCCC2)[nH]1`, the inhibition was -5.8%.

With `Cn1c(=O)c2c(SCC(=O)N3CCOCC3)nc(C3CC3)nc2n(C)c1=O`, the inhibition was 8.1%.

Consider `O=c1c2ccccc2nnn1CSc1nc2sc3c(c2c(=O)n1CC1CCCO1)CCC3` (stereo not drawn), for which the inhibition is 84.8% (active).

For the compound `CCc1c(O)nc(SCC(=O)Nc2ccccc2)n(C(C)CC)c1=O` (stereo not drawn), the inhibition is 11.7%.

Regarding `OC(COc1cccc(OCC(O)CN2CCCC2)c1)CN1CCCC1` (stereo not drawn), the inhibition was 15.5%.

In the case of `COc1ccc(CCNC(=O)c2ccc3c(c2)NC(=O)C(N2CCOCC2)S3)cc1OC` (stereo not drawn), the inhibition was 50.1% (active).

On to `CCCCCCC(=O)Nc1nc(C)c(-c2csc(Nc3cc(Cl)ccc3OC)n2)s1`, for which the inhibition was 14.8%.

As to `O=C(COc1ncnc2c(Cl)cc(Cl)cc12)N1CCN(S(=O)(=O)c2ccccc2)CC1`, the inhibition is -7.6%.

With `COCCN(C(=O)c1ccco1)c1nnc(-c2ccc(OC)cc2)s1`, the inhibition was 9%.

For the compound `Cc1nc2ccccc2c2oc(C(=O)NCC3CCCO3)cc12` (stereo not drawn), the inhibition was 0.9%.

For `O=C(N1CCOCC1)N(Cc1ccccc1)c1ccccn1`, the inhibition is 8.5%.

Consider `COC(=O)c1sccc1NC(=O)CSc1ccccc1NS(=O)(=O)c1cc(Cl)ccc1Cl`, for which the inhibition is 84.2% (active).

As for `O=C(Nc1ccccc1)Nc1ccccc1C(=O)NCc1ccco1`, the inhibition was 88.1% (active).

As to `Cn1c(CNC(=O)C(C)(C)C)nc2ccccc21`, the inhibition was -13.1%.

Take `CCSc1nnc(NC(=O)Cc2ccccc2OC)s1`: the inhibition was 42.4%.

In the case of `CC(C)C(NC(=O)c1ccc(Cl)cc1)C(=O)O` (stereo not drawn), the inhibition is -5.3%.

With `CCCNC(=O)C1CC(=O)N(c2ccc(OCC(=O)Nc3cccc(C)c3C)cc2)C1` (stereo not drawn), the inhibition is 22.1%.

Take `Cc1ccc(Cc2cnc(N)s2)o1`: the inhibition is 3%.

As to `CCCCSc1nnc(-c2ccc(NC(=O)CC)cc2)n1C`, the inhibition was -15.8%.

In the case of `O=S(=O)(NCCOc1cccc2cccnc12)c1ccc(F)cc1`, the inhibition is -234%.

In the case of `CCOc1ccc(NC(=O)CCS(=O)(=O)c2cccc3nsnc23)cc1`, the inhibition was 33.7%.

On to `CCCC(C)C(=O)Nc1ccc(NC(C)=O)cc1` (stereo not drawn), for which the inhibition was 9.5%.

Take `CC12CN(Cc3ccccc3)CC(C)(CN(Cc3ccccc3)C1)C2=NO`: the inhibition is -1.5%.

Consider `CSc1ccc(C#N)cc1NC(=O)c1cccc(Cl)c1`, for which the inhibition is 18.2%.
